Measured values published in PubChem BioAssay.
Calls of active or inactive are those of the source.

Columns and labels:
[1] = system: Plasmodium falciparum Sir2 (PF13_0152, Sir2A); test: Plasmodium falciparum Sir2A binding compounds – biochemical, small-molecule microarray, 635 nm fluorescence, primary screen (AID 1098); conditions: fluorescence 635 nm, higher = more signal;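 further: score merges spot fluorescence intensity with its signal-to-noise ratio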
[2] = probe aDKK1 binding to arrayed compounds – biochemical, biotinylated probe, 635/667 nm fluorescence, primary screen (AID 1099); conditions: small-molecule microarray, higher = more signal;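 further: score merges 667nm spot fluorescence with signal to noise across triplicate slides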
[3] = probe aCHRDL2 binding to arrayed compounds – biochemical, biotinylated probe, 635/667 nm fluorescence, primary screen (AID 1100); conditions: small-molecule microarray, higher = more signal
[4] = change in splice reporter luminescence, either direction, cell-based, HEK293, spliceosome inhibition project, primary screen (AID 1101); conditions: HEK293 splicing luciferase reporter, 24 h, higher = more signal, called active from +8 up or from −8 down;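 further: HEK293 cells carrying a splicing-competent luciferase reporter gene; test concentration not given here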
[5] = biological target: Fibroblast growth factor 10 (Homo sapiens) (UniProt O15520); test: compounds binding fibroblast growth factor 10 – biochemical, small-molecule microarray, 635 nm fluorescence, primary screen (AID 1102); conditions: FGF10 binding, fluorescence 635 nm, higher = more signal
[6] = system: glycogen synthase kinase-3 (GSK3A per assay name; protocol says GSK3B); test: compounds binding glycogen synthase kinase-3 – biochemical, small-molecule microarray, 635 nm fluorescence, GSK3A, primary screen (AID 1103); conditions: fluorescence 635 nm, higher = more signal; further: the record names both GSK3A and GSK3B
[7] = biological target: Epidermal growth factor receptor (Homo sapiens) (UniProt P00533); test: compounds binding epidermal growth factor receptor – biochemical, small-molecule microarray, 635 nm fluorescence, primary screen (AID 1104); conditions: EGFR binding, higher = more signal;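 further: score merges 667 nm emission intensity with spot signal to noise over triplicate slides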
[8] = biological target: Follistatin-related protein 3 (Homo sapiens) (UniProt O95633); test: compounds binding follistatin-related protein 3 – biochemical, small-molecule microarray, 635 nm fluorescence, primary screen (AID 1105); conditions: FSTL3 binding, higher = more signal;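 further: score merges emission near 667 nm and signal to noise per printed spot across three slides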
[9] = biological target: Dickkopf-related protein 1 (Homo sapiens) (UniProt O94907); test: small molecules binding DKK1 protein – biochemical, small-molecule microarray, 635 nm fluorescence scan, primary screen (AID 1106); conditions: higher = more signal;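 further: score merges emission near 667 nm with signal to noise over three replicate slides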
[10] = system: Inhibin beta A chain (activin A); test: small molecules binding activin A – biochemical, small-molecule microarray, 635 nm fluorescence scan, primary screen (AID 1107); conditions: INHBA, higher = more signal;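 further: mouse activin A protein probed at 4.33 µg/mL on printed slides; score merges bound-protein fluorescence near 667 nm with spot signal-to-noise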
[11] = system: Human papillomavirus type 1a protein E7 (residues 44-93); test: small molecules binding HPV E7 44-93 – biochemical, small-molecule microarray, residues 44-93, 635 nm fluorescence, primary screen (AID 1108); conditions: fluorescence 635 nm, higher = more signal;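 further: E7 fragment applied at 1 µg/mL in TBST for 1 h at 4 C; score combines spot fluorescence with its signal to noise ratio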
[12] = hepatitis C replication reporter changes, two-sided – Huh7 cells, luciferase reporter, HCV replication inhibitor project, primary screen (AID 1109); conditions: Huh7 HCV replicon luciferase reporter, 48 h; higher = more signal;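 further: huh7 hepatoma cells harbouring a luciferase neomycin HCV replicon reporter; luciferase luminescence as measure of HCV replicon replication; test concentration not given here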
[13] = biological target: Left-right determination factor 2 (Homo sapiens) (UniProt O00292); test: small molecules binding LEFTY2 protein – biochemical, small-molecule microarray, 635 nm fluorescence scan, primary screen (AID 1110); conditions: higher = more signal
[14] = biological target: Calmodulin-1 (Homo sapiens) (UniProt P0DP23); test: small molecules binding calmodulin-1 with EGTA – biochemical, small-molecule microarray, Cy5-labelled CALM1, profiling panel (AID 1111); conditions: Cy5-CALM1 binding fluorescence, higher = more signal;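 further: labelled calmodulin applied in Tris saline Tween buffer holding calcium plus EGTA and DTT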
[15] = biological target: Calmodulin-1 (Homo sapiens) (UniProt P0DP23); test: small molecules binding Ca-loaded calmodulin-1 – biochemical, small-molecule microarray, Cy5-labelled CALM1, plus calcium, artefact control for SMM control-protein annotation, profiling panel (AID 1112); conditions: Cy5-CALM1 binding fluorescence, higher = more signal;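 further: score merges spot fluorescence with signal to noise from triplicate slides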
[16] = probe aWnt5a binding to arrayed compounds – biochemical, biotinylated probe, 635/667 nm fluorescence, primary screen (AID 1113); conditions: small-molecule microarray, higher = more signal;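 further: score merges 667 nm fluorescence intensity with signal-to-noise per printed feature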
[17] = probe aShh binding to arrayed compounds – biochemical, biotinylated probe, 635/667 nm fluorescence, primary screen (AID 1114); conditions: small-molecule microarray, higher = more signal;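 further: probe is biotin-labelled aShh protein from a stem cell growth factor screen; measures binding of labelled protein to compounds printed on the slide; score merges feature fluorescence at 667 nm with signal-to-noise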
[18] = probe aNog binding to arrayed compounds – biochemical, biotinylated probe, 635/667 nm fluorescence, primary screen (AID 1115); conditions: small-molecule microarray, higher = more signal;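 further: probe is biotinylated aNog protein used at 0.15 µg/mL for 1 h at 4 C; z-score combines 667 nm fluorescence of each spot with its signal to noise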
[19] = biological target: Torsin-1A-interacting protein 1 (Homo sapiens) (UniProt Q5JTV8); test: compound microarray binding of lysate hLAP1 – cell lysate, small-molecule microarray, COS7 lysate, 635/667 nm fluorescence, primary screen (AID 1116); conditions: 635 nm fluorescence, higher = more signal
[20] = biological target: Alpha-bungarotoxin (Bungarus multicinctus) (UniProt P60615); test: compounds binding labelled alpha-BTX control protein – biochemical, small-molecule microarray, Alexa647 label, 635/667 nm fluorescence, artefact control for SMM control protein annotation, profiling panel (AID 1117); conditions: alpha-BTX-A647 binding fluorescence, higher = more signal
Chain of Alpha-bungarotoxin (Bungarus multicinctus) (P60615 whole entry, looked up): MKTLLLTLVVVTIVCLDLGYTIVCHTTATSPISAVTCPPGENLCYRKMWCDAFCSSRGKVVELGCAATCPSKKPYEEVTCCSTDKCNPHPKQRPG

Chain of Fibroblast growth factor 10 (Homo sapiens) (O15520 whole entry, looked up): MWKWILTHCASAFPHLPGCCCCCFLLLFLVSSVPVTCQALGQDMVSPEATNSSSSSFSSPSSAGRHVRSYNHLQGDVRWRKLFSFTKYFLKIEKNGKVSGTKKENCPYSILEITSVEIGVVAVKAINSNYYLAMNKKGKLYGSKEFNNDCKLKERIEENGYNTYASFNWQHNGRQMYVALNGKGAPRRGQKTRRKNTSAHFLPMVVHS
Chain of Dickkopf-related protein 1 (Homo sapiens) (O94907 whole entry, looked up): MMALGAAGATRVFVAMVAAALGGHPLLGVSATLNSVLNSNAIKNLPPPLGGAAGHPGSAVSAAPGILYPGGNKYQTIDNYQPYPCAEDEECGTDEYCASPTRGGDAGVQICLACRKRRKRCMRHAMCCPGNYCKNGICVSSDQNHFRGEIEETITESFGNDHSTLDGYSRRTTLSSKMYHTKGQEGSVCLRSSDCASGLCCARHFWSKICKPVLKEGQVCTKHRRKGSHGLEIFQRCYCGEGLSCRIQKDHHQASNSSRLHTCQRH
Chain of Epidermal growth factor receptor (Homo sapiens) (P00533 whole entry, looked up): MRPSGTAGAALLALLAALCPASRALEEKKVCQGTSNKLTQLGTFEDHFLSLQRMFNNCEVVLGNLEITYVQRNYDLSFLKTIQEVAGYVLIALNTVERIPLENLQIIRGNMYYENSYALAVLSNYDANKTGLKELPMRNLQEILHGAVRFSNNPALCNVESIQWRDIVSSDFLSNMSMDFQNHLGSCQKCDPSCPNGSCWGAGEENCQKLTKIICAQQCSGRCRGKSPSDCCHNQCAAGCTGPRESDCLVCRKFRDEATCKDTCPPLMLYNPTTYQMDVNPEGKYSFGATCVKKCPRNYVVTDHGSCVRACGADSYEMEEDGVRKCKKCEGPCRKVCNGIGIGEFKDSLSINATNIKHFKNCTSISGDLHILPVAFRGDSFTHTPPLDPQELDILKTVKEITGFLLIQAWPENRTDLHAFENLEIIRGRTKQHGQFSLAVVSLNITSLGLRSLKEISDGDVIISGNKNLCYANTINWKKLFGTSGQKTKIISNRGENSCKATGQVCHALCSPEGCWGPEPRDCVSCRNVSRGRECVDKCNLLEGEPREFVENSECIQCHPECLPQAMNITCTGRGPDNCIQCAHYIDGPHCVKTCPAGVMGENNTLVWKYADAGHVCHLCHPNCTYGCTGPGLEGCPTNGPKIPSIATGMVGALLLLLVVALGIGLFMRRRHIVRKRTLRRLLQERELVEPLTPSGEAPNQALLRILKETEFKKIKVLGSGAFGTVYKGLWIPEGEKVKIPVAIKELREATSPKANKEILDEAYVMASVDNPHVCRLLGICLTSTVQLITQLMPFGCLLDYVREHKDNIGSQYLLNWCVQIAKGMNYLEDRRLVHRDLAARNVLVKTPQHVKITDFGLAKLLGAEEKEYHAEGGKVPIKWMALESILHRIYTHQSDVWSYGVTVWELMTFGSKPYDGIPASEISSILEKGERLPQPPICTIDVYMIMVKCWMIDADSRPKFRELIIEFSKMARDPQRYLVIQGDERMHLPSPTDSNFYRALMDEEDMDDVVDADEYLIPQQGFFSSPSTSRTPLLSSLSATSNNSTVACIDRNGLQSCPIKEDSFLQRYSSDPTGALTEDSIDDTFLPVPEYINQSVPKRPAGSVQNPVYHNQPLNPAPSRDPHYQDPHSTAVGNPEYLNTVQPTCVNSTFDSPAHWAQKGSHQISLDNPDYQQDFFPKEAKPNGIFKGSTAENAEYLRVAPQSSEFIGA
Chain of Left-right determination factor 2 (Homo sapiens) (O00292 whole entry, looked up): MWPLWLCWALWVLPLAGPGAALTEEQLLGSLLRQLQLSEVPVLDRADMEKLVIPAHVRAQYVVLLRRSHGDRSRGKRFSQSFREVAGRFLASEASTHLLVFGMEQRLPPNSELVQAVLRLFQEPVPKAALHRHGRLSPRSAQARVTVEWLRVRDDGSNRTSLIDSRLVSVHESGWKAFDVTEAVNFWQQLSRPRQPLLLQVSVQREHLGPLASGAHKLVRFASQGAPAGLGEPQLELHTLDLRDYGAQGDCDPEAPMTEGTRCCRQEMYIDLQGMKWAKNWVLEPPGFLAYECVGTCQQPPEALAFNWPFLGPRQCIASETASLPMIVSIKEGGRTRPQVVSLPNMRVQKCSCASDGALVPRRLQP
Chain of Follistatin-related protein 3 (Homo sapiens) (O95633 whole entry, looked up): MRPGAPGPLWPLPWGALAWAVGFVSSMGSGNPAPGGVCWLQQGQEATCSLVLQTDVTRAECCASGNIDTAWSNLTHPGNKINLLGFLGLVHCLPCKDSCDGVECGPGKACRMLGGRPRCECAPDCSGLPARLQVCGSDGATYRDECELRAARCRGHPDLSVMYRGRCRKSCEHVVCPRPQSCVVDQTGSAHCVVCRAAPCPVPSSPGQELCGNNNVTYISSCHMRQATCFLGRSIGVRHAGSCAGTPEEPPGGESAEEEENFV
Chain of Torsin-1A-interacting protein 1 (Homo sapiens) (Q5JTV8 whole entry, looked up): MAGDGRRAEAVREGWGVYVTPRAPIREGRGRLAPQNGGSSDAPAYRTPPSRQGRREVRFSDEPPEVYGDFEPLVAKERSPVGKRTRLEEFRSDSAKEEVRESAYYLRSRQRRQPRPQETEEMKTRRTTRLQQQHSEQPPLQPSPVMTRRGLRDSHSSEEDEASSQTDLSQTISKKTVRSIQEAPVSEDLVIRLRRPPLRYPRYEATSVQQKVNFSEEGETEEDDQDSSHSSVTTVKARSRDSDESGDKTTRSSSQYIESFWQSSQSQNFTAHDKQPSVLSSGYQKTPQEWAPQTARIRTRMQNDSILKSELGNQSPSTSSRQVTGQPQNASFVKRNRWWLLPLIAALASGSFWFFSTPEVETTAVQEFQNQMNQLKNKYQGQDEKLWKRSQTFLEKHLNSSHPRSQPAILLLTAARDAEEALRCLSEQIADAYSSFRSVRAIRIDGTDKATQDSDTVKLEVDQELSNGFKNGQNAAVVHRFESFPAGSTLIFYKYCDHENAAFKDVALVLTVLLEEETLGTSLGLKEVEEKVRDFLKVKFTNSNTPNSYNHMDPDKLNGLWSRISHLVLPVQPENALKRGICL

SMILES | composite z-score [1] | composite z-score [2] | composite z-score [3] | z-score [4] | composite z-score [5] | composite z-score [6] | composite z-score [7] | composite z-score [8] | composite z-score [9] | composite z-score [10] | composite z-score [11] | z-score [12] | composite z-score [13] | composite z-score [14] | composite z-score [15] | composite z-score [16] | composite z-score [17] | composite z-score [18] | composite z-score [19] | composite z-score [20]
CCCC[C@@H]1C[C@H]1[C@@H](NC(=O)c1cccs1)c1ccc(C(F)(F)F)cc1 | 0.0819 | 0.0202 | 0.549 | 0.101 (inactive) | -0.609 | -0.776 | -0.507 | -0.152 | -0.0222 | 1.09 | -0.47 | -0.152 | -0.45 | -0.501 | -1.05 | -0.0334 | 0.214 | 0.277 | -0.515 | 0.237
CC(C)[Si](C#C[Si](C(C)C)(C(C)C)C(C)C)(O[C@H](C)c1cn([C@H](CO)Cc2ccccc2)nn1)C(C)C | 0.107 | -0.229 | -0.316 | -0.0126 (inactive) | 0.0848 | 0.229 | 0.0255 | -0.0447 | 0.377 | 0.201 | 0.534 | -0.677 | 0.182 | -0.0641 | -0.393 | -0.0924 | -0.0977 | -0.122 | 0.227 | -0.0846
CCOC(=O)C[C@H]1[C@H](OC(=O)Cc2ccc3c(c2)OCO3)[C@@H](NC(=O)Cc2ccc(OC)cc2)c2cc(OCCCO)ccc2N1C(=O)c1ccc2ccccc2n1 | 0.0382 | -0.189 | -0.265 | -0.95 (inactive) | 0.355 | 0.415 | 0.516 | -0.114 | 0.567 | 0.825 | 0.189 | -0.763 | 0.155 | -0.22 | -0.0545 | -0.0792 | 0.23 | -0.134 | 0.526 | 0.424
COC(=O)C1=CC(CCCO)=CC(C2CC2)N(C)C=C1C(=O)OC (stereo not given) | 0.948 | -0.302 | 0.41 | -0.519 (inactive) | -0.259 | -0.302 | -0.0025 | 0.481 | -0.673 | 0.576 | -0.105 | -0.902 | -0.087 | 0.727 | 0.295 | -0.184 | 0.449 | -0.328 | 1.03 | -0.24
C=C(CCCC)/C(=C/C[C@@H](OC(=O)c1ccncc1)c1ccccc1OCCO)c1cnc2ccccc2c1 | 1.26 | 0.276 | 0.178 | 1.03 (inactive) | 1.44 | 1.15 | 1.02 | 1.33 | 0.736 | 1.69 | 1.33 | -2.77 | 0.845 | 0.616 | -0.759 | 0.16 | -0.0849 | -0.218 | 1.92 | 1.35
C=CCN1C(=O)[C@@]2(O[C@@H](CCn3cc([C@H](O)c4ccccc4)nn3)[C@H]([Si](C)(C)c3ccc(OC)cc3)[C@H]2C)c2cc(N3CCC3=O)ccc21 | 1.43 | 0.0289 | 0.257 | -0.429 (inactive) | 0.216 | -0.0371 | -0.0844 | -0.296 | -0.0607 | 0.289 | 0.627 | -3.39 | 0.225 | 0.249 | 0.294 | -0.15 | -0.138 | 0.15 | 0.116 | 0.359
O=C1O[C@H](c2ccccc2)[C@H](c2ccccc2)N2[C@H]1[C@@H](C(=O)Nc1nc3ccccc3s1)[C@]1(C(=O)Nc3ccccc31)[C@H]2c1ccc(OCCO)cc1 | 1.35 | 0.07 | 0.341 | -0.472 (inactive) | 0.841 | 1.31 | 0.836 | 1.36 | 1.31 | 0.715 | 1.36 | -2.64 | 0.807 | 0.504 | -0.302 | -0.16 | 0.0899 | -0.411 | 0.442 | 1.02
C=CCC(OC(C)=O)[C@@H]1[C@@H](N(Cc2cccc3ccccc23)C(=O)Cc2ccc(F)cc2)c2cc(OCCCO)ccc2N1C(=O)c1ccc2ccccc2n1 (stereo not given in full) | 0.12 | 0.195 | 0.429 | 0.866 (inactive) | -0.0905 | -0.329 | -0.06 | -0.159 | -0.305 | 1.36 | -0.829 | -0.562 | 0.226 | 0.304 | 0.398 | -0.18 | -0.123 | -0.432 | 0.0149 | 0.411
C[N+](C)(C)CCCCCCNC(=O)[C@H]1C[C@H]2C(=O)NCC(=O)N2[C@H]1c1ccc(O)cc1 | 1.51 | -0.34 | -0.592 | -0.271 (inactive) | 1.35 | 0.846 | 0.056 | 1.42 | 0.687 | -0.253 | 1.34 | 1.4 | 1.03 | 0.14 | -1.16 | -0.0846 | 0.21 | -0.507 | -0.489 | 0.713
CC(C)OC(=O)C=C1C[C@@H](c2ccc(C(F)(F)F)cc2)O[C@@H](c2ccc(C(F)(F)F)cc2)O1 | 1.12 | 0.164 | 0.492 | -1.55 (inactive) | 0.158 | 0.485 | -0.765 | 0.0144 | -0.899 | -0.522 | 1.44 | -0.512 | -0.467 | 0.808 | 0.776 | -0.0643 | 0.536 | -0.261 | 2.25 | 1.83
COc1ccc([Si](C)(C)[C@@H]2[C@@H](CCO)O[C@]3(C(=O)N(Cc4ccc(N5CCCCC5=O)cc4)c4ccccc43)[C@H]2C)cc1 | 1.15 | -0.128 | -0.756 | -1.73 (inactive) | 1.21 | 0.83 | 0.336 | 0.87 | 0.562 | 0.669 | -0.0334 | -5.11 | 0.216 | 0.121 | 0.188 | -0.0758 | 0.191 | 0.0989 | 0.467 | 0.0967
